Assay [1] has as its target T1, Thyroid hormone receptor alpha (Rattus norvegicus) + Thyroid hormone receptor beta (Rattus norvegicus) (UniProt P18113+P63059). Briefly: TOX21_TR_LUC_GH3_Antagonist_Followup: Tox21 GH3 Thyroid Hormone Receptor Antagonism Luciferase Follow-Up Assay (AID 2283942). The procedure, abridged:
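Luminescence read-out (ONE-Glo, 30 min at room temperature) in GH3 reporter cells challenged with 1.0 nM T3 final. Compounds ran at 92 uM to 5nM over 15 concentrations for 24 h; DMSO served as negative control and baseline.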

In assay [2] the target is THRB (gene 7068) (UniProt P10828). Briefly: TOX21_TRB_BLA_Antagonist_Followup_ratio: Tox21 Thyroid Hormone Receptor beta Antagonism Beta-lactamase (BLA) Follow-Up Assay, Ratio (AID 2283958). The procedure, abridged:
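Read-out: blue/green (460:530 nm) ratio of cleaved to uncleaved CCF4-AM after 2 h at room temperature, fitted against DMSO baseline. HEK293T UAS-bla cells carrying GAL4-human TRβ LBD were exposed 18 h, 37C/5% CO2.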

The nature of assay [3]: TOX21_TRB_BLA_Antagonist_Followup_viability: Viability Assessment in the Tox21 Thyroid Hormone Receptor beta Antagonism Beta-lactamase (BLA) Follow-Up Assay (AID 2283961). An outline of the steps: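 ATP-based CellTiter-Glo luminescence (30 min, room temperature) run in the same wells as the TRβ-bla readout. Cells: GeneBLAzer HEK293T expressing GAL4-TRβ LBD, exposed 18 h at 37C to compounds at 11 concentrations in triplicate, stripped-serum medium.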

In assay [4] the target is THRB (gene 7068) (UniProt P10828). Briefly: TOX21_TRB_COA_Antagonist_Followup_ratio: Tox21 Thyroid Hormone Receptor beta Antagonism through Coactivator Recruitment Follow-Up Assay, Ratio (AID 2283967). An outline of the steps:
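GST-TRb LBD 5.0 nM + 0.10% BSA, compound added; fluorescein-SRC-2 peptide 200 nM, Tb-anti-GST Ab 2 nM. TR-FRET, ex 340 / em 520:495 ratio. Norm: DMSO 0%, T3 100%.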

In assay [5] the target is THRA (gene 7067) (UniProt P10827). Briefly: TOX21_TRA_COA_Agonist_Followup_ratio: Tox21 Thyroid Hormone Receptor alpha Agonism through Coactivator Recruitment Follow-Up Assay, Ratio (AID 2283948; active means hit-call score of the fitted dose curve at least 0.9, where 1 is the maximum; inactive means score below 0.9). An outline of the steps:
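Cell-free TR-FRET coactivator recruitment: GST-tagged TRα LBD (2.5 nM) with 0.10% BSA was incubated with compound, then fluorescein-SRC-2 peptide (200 nM) and Tb-anti-GST antibody (2 nM) added. 520:495 nm ratio normalized to DMSO (0%) and T3 (100%).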

Assay [6] has as its target THRB (gene 7068) (UniProt P10828). The experiment in a line: TOX21_TRB_BLA_Agonist_Followup_ratio: Tox21 Thyroid Hormone Receptor beta Agonism Beta-lactamase (BLA) Follow-Up Assay, Ratio (AID 2283954). The procedure, abridged: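 Agonist mode: compounds (11-point, triplicate) incubated 18 h with HEK293T cells carrying GAL4-DBD/human TRβ-LBD and UAS-β-lactamase. Blue/green (460/530 nm) FRET ratio read after 2 h CCF4-AM loading; CellTiter-Glo viability run in the same plates.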

Assay [7] in a line: TOX21_TRB_BLA_Agonist_Followup_viability: Viability Assessment in the Tox21 Thyroid Hormone Receptor beta Agonism Beta-lactamase (BLA) Follow-Up Assay (AID 2283956). The procedure, abridged:
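Viability was read as CellTiter-Glo luminescence in the same wells as the TRb-bla agonist read-out. HEK293T GAL4-TRb LBD cells were treated for 18 h (37C, 5% CO2) at 11 concentrations in triplicate. Fits were bidirectional versus DMSO baseline.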

The target of assay [8] is THRB (gene 7068) (UniProt P10828). The experiment in a line: TOX21_TRB_COA_Agonist_Followup_ratio: Tox21 Thyroid Hormone Receptor beta Agonism through Coactivator Recruitment Follow-Up Assay, Ratio (AID 2283963; active means hit-call score of the fitted dose curve at least 0.9, where 1 is the maximum; inactive means score below 0.9). The procedure, abridged: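 Signal is the 520/495 nm emission ratio (excitation 340 nm), scaled between DMSO-only wells as 0% and T3 wells as 100%. It reflects fluorescein-labeled SRC-2 peptide recruitment to GST-TRβ ligand-binding domain detected via terbium anti-GST antibody.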

Assay [9] deals with Retinoic acid receptor RXR-alpha (Homo sapiens) (UniProt P19793). The experiment in a line: TOX21_TR_RXR_BLA_Agonist_Followup_ratio: Tox21 Thyroid Hormone Receptor beta Retinoid X Receptor alpha (RXRa) Agonism Beta-lactamase (BLA) Follow-Up Assay, Ratio (AID 2283968). An outline of the steps: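 Read-out: blue/green (460:530 nm) FRET ratio from cleaved vs uncleaved CCF4 substrate, fitted for gain of signal relative to DMSO. Cells: HEK293T with RXRa-UAS-bla reporter; 16 h compound exposure, 11 concentrations, triplicate.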

A short description of assay [10]: TOX21_TR_RXR_BLA_Agonist_Followup_viability: Viability Assessment in the Tox21 Thyroid Hormone Receptor beta Retinoid X Receptor alpha (RXRa) Agonism Beta-lactamase (BLA) Follow-Up Assay (AID 2283970). An outline of the steps:
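CellTiter-Glo ATP quantitation as viability read-out in RXRa-bla HEK293T cells (2,500/well, charcoal-stripped 2% FBS medium), 16h compound incubation at 37C. Loss of signal versus DMSO taken as cytotoxicity, analyzed by bidirectional curve fitting.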

The target of assay [11] is PGR (gene 5241) (UniProt P06401). The experiment in a line: TOX21_PR_BLA_Followup_Antagonist_ratio: Tox21 HEK293 Progesterone Receptor (PR) Antagonism Beta-lactamase Follow-Up Assay, Ratio (AID 2283934). The procedure, abridged: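 Read-out: blue/green beta-lactamase FRET ratio (cleaved ch2 over uncleaved ch1), fitted relative to DMSO baseline. Cells: PR-UAS-bla HEK293T, GAL4-UAS reporter, stimulated with 1 nM R5020 final; 16 hr compound exposure, 37C.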

A short description of assay [12]: TOX21_PR_BLA_Followup_Agonist_viability: Viability Assessment in the Tox21 HEK293 Progesterone Receptor (PR) Agonism Beta-lactamase Follow-Up Assay (AID 2283935).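 Further: signal loss means lower viability so actives are cytotoxic.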 The procedure, abridged:
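Luminescent ATP quantitation (CellTiter-Glo, 30 min, room temperature) in the same wells as the beta-lactamase read, on PR-UAS-bla HEK293T cells exposed to compound for 16 hr at 37C in 2% charcoal-stripped serum.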

The nature of assay [13]: TOX21_PR_BLA_Followup_Antagonist_viability: Viability Assessment in the Tox21 HEK293 Progesterone Receptor (PR) Antagonism Beta-lactamase Follow-Up Assay (AID 2283936).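 Further: cells exposed to compound with R5020 agonist for 16 h; hits lower the luminescence signal meaning cytotoxicity.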 An outline of the steps:
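PR-UAS-bla HEK293T cells in medium with 2% charcoal-stripped FBS were treated with compounds plus R5020 for 16 hr at 37C. After the beta-lactamase read, CellTiter-Glo was added to the same wells and luminescence read after 30 min at room temperature.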

The target in assay [14] is PGR (gene 5241) (UniProt P06401). Briefly: TOX21_PR_LUC_Followup_Antagonist: Tox21 HEK293 Progesterone Receptor (PR) Antagonism Luciferase Follow-Up Assay (AID 2283938).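 Further: curve fitted upward as signal gain over DMSO baseline despite antagonist label.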 An outline of the steps: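 Luminescence from ONE-Glo was measured 30 min after reagent addition, following 16 h exposure of HEK293-PR-A-luc cells (3,000/well, plated 5 h earlier) to DMSO-dissolved compounds at 37C; DMSO served as baseline.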

Assay [15] can be described thus: TOX21_PR_LUC_Followup_Antagonist_viability: Viability Assessment in the Tox21 HEK293 Progesterone Receptor (PR) Antagonism Luciferase Follow-Up Assay (AID 2283940). An outline of the steps:
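Read-out: CellTiter-Glo ATP luminescence, loss of signal taken as reduced viability. Cells: HEK293-PR-A-luc, 3,000/well, 5 h settling, then 16 h compound exposure at 37C, 0% CO2.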

Assay [16] in a line: TOX21_PR_LUC_Followup_Agonist_viability: Viability Assessment in the Tox21 HEK293 Progesterone Receptor (PR) Agonism Luciferase Follow-Up Assay (AID 2283941).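 Further: loss of signal means cytotoxicity so actives lower viability.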 The procedure, abridged: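 Cytotoxicity counter-screen: ATP content by CellTiter-Glo luminescence, loss of signal = reduced viability. HEK293-PR-A-luc, 3,000 cells/well, compound exposure 16 h, 37C.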
A short description of assay [17]: CEETOX_H295R_ESTRONE_noMTC: CeeTox H295R High-throughput Steroidogenesis Assay for Estrone, maximum tolerated concentration (MTC) filtered results only (AID 2283921; active means hit-call score of the fitted dose curve at least 0.9, where 1 is the maximum; inactive means score below 0.9). The following applies: actives raise or lower the signal. An outline of the steps: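 Estrone in spent medium, quantified by tandem MS following dansyl chloride derivatization, after 48 h chemical exposure (0.1% DMSO) of forskolin-prestimulated (10 uM, 48 h) H295R cells; concentrations not MTC-filtered, bidirectional fit against DMSO.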

For assay [18], the target named is PGR (gene 5241) (UniProt P06401). Briefly: TOX21_PR_LUC_Followup_Agonist: Tox21 HEK293 Progesterone Receptor (PR) Agonism Luciferase Follow-Up Assay (AID 2283937; active means hit-call score of the fitted dose curve at least 0.9, where 1 is the maximum; inactive means score below 0.9). An outline of the steps:
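Luminescence read-out (ONE-Glo, 30 min at room temperature) of PR-driven luciferase in HEK293-PR-A-luc cells after 16 h compound exposure at 37C; gain of signal fitted relative to DMSO baseline.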

For assay [19], the target named is T1, Thyroid hormone receptor alpha (Rattus norvegicus) + Thyroid hormone receptor beta (Rattus norvegicus). The experiment in a line: TOX21_TR_LUC_GH3_Agonist_Followup: Tox21 GH3 Thyroid Hormone Receptor Agonism Luciferase Follow-Up Assay (AID 2283939). An outline of the steps: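 Agonist-mode confirmatory run: 15 concentrations (5 nM to 92 uM final) on GH3 rat pituitary cells, 24 h at 37C/5% CO2, T3 as positive control. Luminescence read with ONE-Glo after 30 min.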

Assay [20] addresses THRA (gene 7067) (UniProt P10827). The experiment in a line: TOX21_TRA_COA_Antagonist_Followup_ratio: Tox21 Thyroid Hormone Receptor alpha Antagonism through Coactivator Recruitment Follow-Up Assay, Ratio (AID 2283953). An outline of the steps: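 We measured antagonism of T3-type coactivator recruitment using a TR-FRET ratio (emission 520 and 495 nm) between a Tb-labelled anti-GST antibody on TRα LBD (2.5 nM) and SRC-2 peptide (200 nM). Activity was scaled between DMSO and T3 wells.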

Results filed as inconclusive are left out. Activity calls are given as the source filed them. How the source made its calls, unless noted: active means hit-call score of the fitted dose curve at least 0.9, where 1 is the maximum; inconclusive means response in the unintended direction; inactive means score below 0.9.

Chain of THRA (gene 7067) (P10827 whole entry, looked up, the tested form may be a part): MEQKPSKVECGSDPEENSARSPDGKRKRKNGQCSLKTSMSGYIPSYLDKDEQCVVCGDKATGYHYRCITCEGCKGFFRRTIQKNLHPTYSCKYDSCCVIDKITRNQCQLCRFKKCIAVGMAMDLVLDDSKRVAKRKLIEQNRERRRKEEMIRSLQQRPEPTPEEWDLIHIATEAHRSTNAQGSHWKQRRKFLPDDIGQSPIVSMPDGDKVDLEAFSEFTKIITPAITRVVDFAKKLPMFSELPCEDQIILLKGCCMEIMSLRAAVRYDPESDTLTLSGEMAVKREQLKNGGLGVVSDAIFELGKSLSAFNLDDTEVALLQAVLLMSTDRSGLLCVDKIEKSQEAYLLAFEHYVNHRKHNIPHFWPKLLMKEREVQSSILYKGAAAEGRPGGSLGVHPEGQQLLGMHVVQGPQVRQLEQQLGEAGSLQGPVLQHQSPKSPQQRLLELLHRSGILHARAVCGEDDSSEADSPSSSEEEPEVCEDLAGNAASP
Chain of PGR (gene 5241) (P06401 whole entry, looked up, the tested form may be a part): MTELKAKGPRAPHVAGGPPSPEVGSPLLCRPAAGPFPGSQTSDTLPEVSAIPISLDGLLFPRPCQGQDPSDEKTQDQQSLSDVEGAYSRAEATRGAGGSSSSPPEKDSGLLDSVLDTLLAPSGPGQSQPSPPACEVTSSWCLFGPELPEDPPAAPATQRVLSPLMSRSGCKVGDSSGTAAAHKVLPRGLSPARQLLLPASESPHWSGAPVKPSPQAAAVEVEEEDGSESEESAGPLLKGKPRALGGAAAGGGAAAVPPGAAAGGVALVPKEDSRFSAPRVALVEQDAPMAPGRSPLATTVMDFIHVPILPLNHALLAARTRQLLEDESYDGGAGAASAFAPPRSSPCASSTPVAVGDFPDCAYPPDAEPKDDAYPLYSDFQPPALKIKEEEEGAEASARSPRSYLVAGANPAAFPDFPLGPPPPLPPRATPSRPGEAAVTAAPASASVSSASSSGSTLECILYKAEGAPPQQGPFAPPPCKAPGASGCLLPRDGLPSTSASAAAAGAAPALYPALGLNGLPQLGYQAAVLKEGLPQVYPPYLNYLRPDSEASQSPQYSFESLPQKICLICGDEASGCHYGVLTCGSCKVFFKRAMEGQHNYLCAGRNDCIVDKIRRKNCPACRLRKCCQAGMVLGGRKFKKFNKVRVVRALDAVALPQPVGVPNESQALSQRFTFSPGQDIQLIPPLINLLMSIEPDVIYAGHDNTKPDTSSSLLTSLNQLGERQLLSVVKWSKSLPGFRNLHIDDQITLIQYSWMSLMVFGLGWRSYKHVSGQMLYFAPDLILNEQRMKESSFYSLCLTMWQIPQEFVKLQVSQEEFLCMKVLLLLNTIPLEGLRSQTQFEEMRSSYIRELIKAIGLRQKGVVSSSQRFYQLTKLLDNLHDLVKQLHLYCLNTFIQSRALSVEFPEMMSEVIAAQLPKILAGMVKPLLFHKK
Chain of THRB (gene 7068) (P10828 whole entry, looked up, the tested form may be a part): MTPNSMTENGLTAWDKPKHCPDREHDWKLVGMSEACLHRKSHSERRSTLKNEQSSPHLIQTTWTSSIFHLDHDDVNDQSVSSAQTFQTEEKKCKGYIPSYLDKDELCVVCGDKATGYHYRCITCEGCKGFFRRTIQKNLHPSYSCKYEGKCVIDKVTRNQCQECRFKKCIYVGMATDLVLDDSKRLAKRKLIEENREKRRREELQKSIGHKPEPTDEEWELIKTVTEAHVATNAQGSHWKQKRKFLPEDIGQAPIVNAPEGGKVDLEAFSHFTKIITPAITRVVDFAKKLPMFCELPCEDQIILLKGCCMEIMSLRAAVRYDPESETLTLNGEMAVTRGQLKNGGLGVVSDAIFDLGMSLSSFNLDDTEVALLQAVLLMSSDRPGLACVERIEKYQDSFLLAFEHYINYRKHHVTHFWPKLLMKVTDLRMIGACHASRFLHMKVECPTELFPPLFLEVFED
Chain of Retinoic acid receptor RXR-alpha (Homo sapiens) (P19793 whole entry, looked up): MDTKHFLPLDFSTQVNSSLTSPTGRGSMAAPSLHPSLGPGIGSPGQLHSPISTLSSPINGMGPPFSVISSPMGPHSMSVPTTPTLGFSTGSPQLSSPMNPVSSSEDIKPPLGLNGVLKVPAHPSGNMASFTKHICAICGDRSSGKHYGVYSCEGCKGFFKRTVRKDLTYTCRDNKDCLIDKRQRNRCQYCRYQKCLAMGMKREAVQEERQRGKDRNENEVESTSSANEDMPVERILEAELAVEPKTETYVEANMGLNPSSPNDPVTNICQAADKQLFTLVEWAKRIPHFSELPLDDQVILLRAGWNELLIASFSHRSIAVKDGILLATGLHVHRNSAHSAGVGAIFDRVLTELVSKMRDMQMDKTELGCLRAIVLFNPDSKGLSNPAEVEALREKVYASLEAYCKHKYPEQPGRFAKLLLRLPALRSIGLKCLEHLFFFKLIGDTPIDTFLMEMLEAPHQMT
T1 sequence (P63059 whole entry, looked up): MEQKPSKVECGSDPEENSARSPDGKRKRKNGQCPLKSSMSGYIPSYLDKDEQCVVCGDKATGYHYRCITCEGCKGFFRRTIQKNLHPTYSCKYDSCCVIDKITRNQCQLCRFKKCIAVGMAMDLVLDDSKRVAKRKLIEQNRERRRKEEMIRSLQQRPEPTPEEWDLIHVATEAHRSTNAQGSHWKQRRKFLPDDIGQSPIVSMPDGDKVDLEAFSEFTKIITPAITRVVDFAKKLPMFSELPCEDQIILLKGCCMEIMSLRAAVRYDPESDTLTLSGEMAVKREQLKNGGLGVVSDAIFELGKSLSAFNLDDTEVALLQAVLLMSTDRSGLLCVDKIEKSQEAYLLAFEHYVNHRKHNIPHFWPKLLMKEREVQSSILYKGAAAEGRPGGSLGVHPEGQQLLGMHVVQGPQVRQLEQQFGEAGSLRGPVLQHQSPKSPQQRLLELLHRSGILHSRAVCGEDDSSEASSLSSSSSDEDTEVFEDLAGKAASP
T1 sequence (P18113 whole entry, looked up): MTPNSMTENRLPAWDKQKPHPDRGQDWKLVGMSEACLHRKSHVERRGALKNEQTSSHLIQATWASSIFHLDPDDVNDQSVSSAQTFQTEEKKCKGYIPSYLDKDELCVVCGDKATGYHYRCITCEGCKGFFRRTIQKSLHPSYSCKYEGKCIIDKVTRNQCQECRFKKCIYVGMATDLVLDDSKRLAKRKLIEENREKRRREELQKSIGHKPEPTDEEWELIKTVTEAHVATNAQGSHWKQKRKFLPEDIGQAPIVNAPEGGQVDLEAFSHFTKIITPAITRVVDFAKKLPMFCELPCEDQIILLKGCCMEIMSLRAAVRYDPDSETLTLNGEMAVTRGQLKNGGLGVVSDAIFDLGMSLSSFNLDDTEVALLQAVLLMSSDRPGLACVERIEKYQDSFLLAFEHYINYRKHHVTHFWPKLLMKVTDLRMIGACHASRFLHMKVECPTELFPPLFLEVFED

For orientation: AC50 means the concentration at which the activity in the assay is half-maximal. Take `CN(C)c1ccc(C(=O)c2ccc(N(C)C)cc2)cc1`: the outcome (in [1]; in assay [3]; in the assay with THRB (gene 7068) [4]) was inactive. For the same molecule, the AC50 with THRB (gene 7068) [2] was 2.66 µM (active).
As to `Clc1ccc(Cl)c(Cl)c1`, the result (with THRA (gene 7067) [5]; with THRB (gene 7068) [6]; in [7]; with THRB (gene 7068) [8]; in assay [9]; in [10]) was inactive.
Regarding `Clc1ccc(C(c2ccc(Cl)cc2)C(Cl)(Cl)Cl)cc1`, the half-maximal activity concentration (AC50) is 34.8 µM (active) with PGR (gene 5241) [11], 84.9 µM (active) in assay [12] and 32.5 µM (active) with PGR (gene 5241) [14]. In addition, the outcome in assay [13], in [15] and in [16] was inactive.
On to `ClC1=C(Cl)[C@]2(Cl)[C@H]3[C@H]([C@@H]4C=C[C@H]3C4)[C@@]1(Cl)C2(Cl)Cl`, for which the half-maximal activity concentration (AC50) with PGR (gene 5241) [11] is 46.1 µM (active); in assay [12] it was 62.6 µM (active); with PGR (gene 5241) [14], 46.1 µM (active). The molecule was called inactive in assay [13].
In the case of `O=[N+]([O-])c1ccc(Oc2ccc(Cl)cc2Cl)cc1`, the AC50 with PGR (gene 5241) [11] is 20.6 µM (active). Moreover, the call (in assay [12]; with PGR (gene 5241) [14]; in [15]; in assay [16]) was inactive.
`Clc1ccc(C(c2ccc(Cl)cc2)C(Cl)Cl)cc1`: the AC50 is 31.5 µM (active) in the assay with PGR (gene 5241) [11] and 33.8 µM (active) in the assay with PGR (gene 5241) [14]. The molecule was classed as inactive in assay [12] and in [13].
Take `CC(C)COC(=O)c1ccccc1C(=O)OCC(C)C`: in [17], the molecule was classed as inactive.
Consider `C[C@]12C=CC3=C4CCC(=O)C=C4CC[C@H]3[C@@H]1CC[C@@H]2O`, for which the result (in the assay with PGR (gene 5241) [11]; in assay [12]; in [13]; with PGR (gene 5241) [14]; in assay [15]; in assay [16]) was inactive. For the same molecule, the concentration at half-maximal activity (AC50) with PGR (gene 5241) [18] is 0.00268 µM (active).
As to `CCCCCOC(=O)c1ccccc1C(=O)OCCCCC`, the molecule was called inactive in assay [17].
For `CCCCOC(=O)c1ccccc1C(=O)OCc1ccccc1`, the result (with PGR (gene 5241) [11]; in [12]; in assay [13]; in the assay with PGR (gene 5241) [14]; in assay [15]; in assay [16]) was inactive.
In the case of `Cc1ccc(N)cc1`, the outcome (in assay [19]; in the assay with THRA (gene 7067) [5]; with THRB (gene 7068) [6]; in [7]; with THRB (gene 7068) [8]; in [9]) was inactive. The outcome in assay [10] was inactive.
`COC(=O)Nc1nc2ccccc2[nH]1`: the result (in assay [1]; in the assay with THRA (gene 7067) [20]; in assay [3]; with THRB (gene 7068) [4]) was inactive.
